A selection: hits, their analogues and other compounds. The true share with any hit is near 10%.
PLK1 PBD block = blocks phosphopeptide binding to human PLK1 polo-box domain. AID 720504. P53350. Plk1 PBD binding of FITC phosphopeptide, fluorescence polarization. 360,000 compounds, 2.8% hits. Potency, µM, without a hit: max response, negative = inhibition, usual class: inhibitors; further: potency means the concentration at half of the fitted maximal effect; series mostly up to about 57 µM; nearly all actives have a fitted effect of over 65% in size
Target sequence (P53350 whole entry, looked up, the tested form may be a part): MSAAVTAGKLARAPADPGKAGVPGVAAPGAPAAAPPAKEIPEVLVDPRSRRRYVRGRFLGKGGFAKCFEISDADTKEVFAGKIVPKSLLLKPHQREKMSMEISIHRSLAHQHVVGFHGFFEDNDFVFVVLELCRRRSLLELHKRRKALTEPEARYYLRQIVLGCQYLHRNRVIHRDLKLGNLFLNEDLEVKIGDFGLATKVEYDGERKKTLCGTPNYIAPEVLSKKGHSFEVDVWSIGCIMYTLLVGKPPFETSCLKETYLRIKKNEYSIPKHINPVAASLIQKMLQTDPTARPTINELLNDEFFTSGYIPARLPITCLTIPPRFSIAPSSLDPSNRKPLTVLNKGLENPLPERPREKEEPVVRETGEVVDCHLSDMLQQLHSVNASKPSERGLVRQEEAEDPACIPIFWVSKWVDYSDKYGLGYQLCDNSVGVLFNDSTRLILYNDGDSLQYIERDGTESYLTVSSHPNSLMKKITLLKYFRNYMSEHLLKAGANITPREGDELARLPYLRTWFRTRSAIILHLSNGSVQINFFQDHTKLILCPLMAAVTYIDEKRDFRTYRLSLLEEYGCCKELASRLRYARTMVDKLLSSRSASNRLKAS
Mm-Cpn inhibitor = blocks the Methanococcus maripaludis chaperonin Mm-Cpn; purified Mm-Cpn ATPase, ADP Transcreener TR-FRET; Potency, µM (highest dose often 76.9 µM), for the others: at the top dose activity, negative = inhibition, hits mostly inhibitors; 330,000 compounds, 0.031% hits; AID 504842; further: potency means the concentration at half of the fitted maximal effect; nearly all actives have a fitted effect of over 80% in size
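Measured: ADP formation by purified Mm-CPN. Conditions: 25 nM protein, 10 uM ATP, Tris pH 7.4 with Mg2+, K+ and DTT, 37°C for 30 min. Detection: Transcreener HTRF after 30 min at room temperature.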
Sfp PPTase inh = Sfp phosphopantetheinyl transferase inhibition; Potency, µM, inactives show largest response in the series, negative = inhibition, most hits filed as inhibitors; Q9F4F7; AID 1490; Biochemical Sfp PPTase activity, qHTS; 310,000 compounds, 3.5% hits;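 further: the enzyme is Sfp with the accession as filed and its product quenches rhodamine fluorescence; potency means the concentration at half of the fitted maximal effect; 0% = enzyme reaction without inhibitor and -100% = no enzyme wells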
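With Hepes-Na pH 7.6 buffer containing 10 mM MgCl2, Sfp (15 nM) modified BHQ-2-YbbR (12.5 uM) using rhodamine-CoA (5 uM). Two reads 30 minutes apart at 525/598 nm yielded each well's rate.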
CCT chaperon mod = changes cytosolic chaperonin activity; purified chaperonin ATPase assay, HTRF ADP detection, 30 min; 360,000 compounds, 0.3% hits; AID 651819; activity change, % (concentration not given with the values), hits read low; in the data active means activity change below about -30%
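TRiC (40 or 20 nM final, by batch activity) in 30 mM Tris pH 7.4, 100 mM KCl, 5 mM MgCl2, 1 mM DTT was treated with compound at 76 uM single dose, then 10 uM ATP, 30 min at 37 °C. ADP was read by HTRF Transcreener.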
VDR inhibitor = vitamin D3 receptor (human) inhibition. P11473. VDR-SRC2-3 peptide fluorescence polarization, 2 h. Potency, µM, inactives show max response, negative = inhibition, actives largely listed as inhibitors. 400,000 compounds, 0.93% hits; further: potency means the concentration at half of the fitted maximal effect
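Signal is fluorescence polarization, reporting how far test compounds block the interaction of VDR with the SRC2-3 coregulator peptide after a 2 h room-temperature incubation.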
G9a block = G9a (human) methyltransferase inhibition | 350,000 compounds, 8.8% hits | G9a H3K9 monomethylation, AlphaScreen, 2 h | Potency, µM (titrated, usually from 102 µM), for inactives: at the highest dose activity, negative = inhibition, actives largely listed as inhibitors; further: potency means the concentration at half of the fitted maximal effect; nearly all actives have a fitted effect of over 75% in size
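Quantitative HTS format: methyltransferase activity on a biotin-tagged H3K9 peptide is measured by AlphaScreen, using a rabbit anti-monomethyl-H3K9 antibody with streptavidin donor and anti-IgG acceptor beads. Final levels are 20 nM enzyme, 500 nM peptide, 20 uM SAM; 2 h RT.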
An asterisk follows results filed as active; ? = inconclusive; . = not tested or not shown; ! = not active in a repeat; [ ] = another dose, or the depositor's remark. Unless noted, the call rests on the fitted dose curve; in most records, active means well fitted curve in the direction sought with a large enough effect; inconclusive means small, poorly fitted or top-dose-only effect, or another doubt; inactive means no such curve, though single readings can be large; an effect the other way counts as inactive or inconclusive. Unless noted, on the % scale 0 is the no-effect control and ±100 the full control effect.

SMILES | PLK1 PBD block | Mm-Cpn inhibitor | Sfp PPTase inh | CCT chaperon mod | VDR inhibitor | G9a block
CCCCCOc1ccc(C2C(C(=O)c3ccc(C)o3)=C(O)C(=O)N2c2cc(C)on2)cc1 (stereo not drawn) | ? | -4.6% | 8.2% | -0.7 | 70.8µM* | 44.7µM*
CCOC(=O)c1ccc(CN(Cc2ccccc2C)S(=O)(=O)c2ccc(C(C)(C)C)cc2)cc1 | . | . | . | . | -1.1% | 17.6%[59 µM]
O=C(CSc1nc2cc3ccccc3cc2[nH]1)Nc1cccc(C(F)(F)F)c1 | . | . | . | . | 4.3% | -41.3%[59 µM]
CC(C)c1nc2ccccc2c2nnc(SCC(=O)NCc3ccco3)n12 | 29.9µM* | 0.9% | -1.5% | -2.2 | -18.5% | -8.6%[12.7 µM]
O=C(c1ccccc1)N1CCCOC1c1ccccc1 (stereo not drawn) | -1.6% | 3.7% | 12.3% | 2.0 | -4.9% | 25.1µM*
COc1cc(NC(=O)C(c2ccccc2)c2ccccc2)c(C(=O)O)cc1OC | -1.2% | 0.0% | 3.1% | -1.0 | 0.3% | .
COc1ccc(S(=O)(=O)N2Cc3ccccc3CC2C(=O)Nc2cc(Cl)ccc2Cl)cc1 (stereo not drawn) | . | . | . | . | 0.0% | -15.0%[59 µM]
COc1ccc(CCNC(=O)CCCn2c(=O)c3ccccc3n(Cc3c(C)cc(C)cc3C)c2=O)cc1OC | . | . | . | . | 3.9% | -2.3%[59 µM]
c1ccc(N2CCN(c3nc4cc5c(cc4s3)OCO5)CC2)cc1 | 26.7µM* | -10.3% | 44.7µM* | -2.0 | ? | ?
CC12CCC=CC1C(c1ccc3ccccc3c1)N(Cc1ccccc1)C2=O (stereo not drawn) | . | . | -10.1% | . | ? | .
Cc1ccc(CCNC(=O)CCn2nc(-c3ccc(C)cc3)ccc2=O)cc1 | . | . | . | . | -2.6% | 8.2%[59 µM]
Cc1ccc(S(=O)(=O)N2CCCN(Cc3nc4ccccc4c(=O)[nH]3)CC2)cc1 | -4.9% | -0.4% | . | -0.7 | 9.5% | 25.1µM*
Cn1cccc1Cc1nnc(SCC(=O)Nc2cccc(Cl)c2)n1-c1ccc(F)cc1 | 26.7µM* | -5.7% | -7.0% | 0.8 | -23.7% | 44.7µM*
Cn1c2c(c(=O)n(C)c1=O)C(c1ccc(Br)cc1)C(C#N)=C(N)N2 (stereo not drawn) | -5.7% | -0.2% | 18.9% | -0.1 | -15.2% | -0.7%
CCOC(=O)N1CCN(Cc2ccccn2)CC1 | -8.3% | . | 79.4µM* | -1.5 | -1.6% | 7.08µM*
COc1cccc2c1cc1c(=O)n(CC(=O)N3CCN(c4cccc(C)c4)C(C)C3)nc(C)n12 (stereo not drawn) | . | . | . | . | 4.4% | 22.3%[59 µM]
Cc1ccc(/C=N/n2c(-c3ccco3)n[nH]c2=S)cc1 | ? | 3.8% | -16.8% | -11.5 | -7.7% | 0.631µM*
O=C(NCc1ccccc1)c1ccc(-c2ccccc2C(F)(F)F)o1 | -5.1% | 0.9% | 5.5% | 0.5 | 112µM*! | 39.8µM*
O=C(OCC(=O)c1ccccc1Br)c1ccccn1 | ? | -3.9% | 56.2µM* | -0.7 | -2.7% | ?
COc1cc(NC(=O)COc2cc3oc(=O)cc(C)c3cc2Cl)cc(OC)c1OC | 2.5% | 1.4% | -10.6% | -59.3* | -0.3% | -7.4%[59 µM]
CCc1ccccc1NC(=O)Cn1nnc2sc3c(c2c1=O)CCC(C(C)(C)C)C3 (stereo not drawn) | . | . | . | . | -2.8% | -4.1%[59 µM]
O=C(CNCC1CCCO1)Nc1ccc(N2CCCCCC2)cc1 (stereo not drawn) | -2.5% | -3.0% | 56.2µM* | -1.4 | -0.2% | ?
O=C(N/N=C\c1ccc(COc2ccc([N+](=O)[O-])cc2)o1)c1ccc(Cl)cc1 | 0.3% | -0.4% | -2.8% | 1.8 | -12.9% | 14.0%
CC(=O)N1CCc2cc(S(=O)(=O)NCCC(=O)Nc3cc(C)cc(C)c3)ccc21 | -10.7% | 0.7% | 7.9% | -2.4 | -6.5% | -22.2%[59 µM]
O=C(N/N=C/C(Br)=C/c1ccccc1)c1cccs1 | -5.2% | 1.6% | 56.2µM* | 1.4 | -0.1% | .
SMILES | PLK1 PBD block | Mm-Cpn inhibitor | Sfp PPTase inh | CCT chaperon mod | VDR inhibitor | G9a block
CCN(C(=O)c1cccn(Cc2ccccc2C)c1=O)c1ccccc1 | . | . | . | . | -1.5% | 7.4%[59 µM]
Cc1ccccc1CN1CCN(C(=O)c2cccc3ccccc23)CC1 | 3.7% | 1.4% | -27.9% | -3.4 | -8.8% | 20µM*
CCOc1cc(C(c2c(C)[nH][nH]c2=O)c2c(C)[nH][nH]c2=O)cc([N+](=O)[O-])c1O | -11.5% | 2.6% | -4.0% | 0.0 | -12.8% | 6.5%[0.501 µM]
CC(=O)NS(=O)(=O)c1ccc(NC(=S)NC(=O)c2ccco2)cc1 | -14.1% | 0.5% | ? | 0.3 | 21.5% | .
O=C(NCc1cc(C(F)(F)F)ccc1Cl)c1cccc2c1C(=O)c1ccc(N3CCC(Cc4ccccc4)CC3)cc1S2(=O)=O | 23.8µM* | -1.6% | . | -1.0 | -7.9% | .
CCOc1ccccc1CNc1ncnc2onc(-c3ccc(F)cc3)c12 | . | . | . | . | -0.6% | 10.8%[59 µM]
O=C(c1cc([N+](=O)[O-])ccc1Cl)N1CCN(c2ccc(F)cc2)CC1 | -12.7% | 0.6% | 0.4% | -3.1 | -12.5% | 44.7µM*
O=C(CSC1=N/C(=C/c2ccco2)C(=O)N1c1ccc(OC(F)F)cc1)NC1CCS(=O)(=O)C1 (stereo not drawn) | -14.8% | 0.8% | -18.1% | -5.8 | -18.6% | 44.7µM*
Cc1nc(N2CCCCC2)sc1C(=O)c1cccc([N+](=O)[O-])c1 | -12.2% | -0.7% | 7.1% | 0.3 | -23.6% | ?
CCCC(c1c(C)n(C)n(-c2ccccc2)c1=O)c1c(C)n(C)n(-c2ccccc2)c1=O | 2.38µM* | 2.3% | 23.7% | 0.4 | -24.4% | -10.7%[59 µM]
N#CC1=C2SCN(C3CCCCC3)CN2C(=O)CC1c1ccc(Br)cc1 (stereo not drawn) | . | . | . | . | 17.8µM* | 2.82µM*
CCOC(=O)c1c2c(n(Cc3ccccc3)c1C)C(=O)C(=O)c1ccccc1-2 | -6.6% | . | . | -1.0 | 50.1µM* | .
O=C(CCNC(=O)Cn1cnc2ccccc2c1=O)NCCC1=CCCCC1 | 26.7µM* | -0.1% | -7.5% | -2.4 | -9.6% | 2.0%[59 µM]
CCC(=O)N1CCc2cc(S(=O)(=O)CCC(=O)Nc3cc(Cl)ccc3OC)ccc21 | . | . | . | . | -25.5% | 12.6µM*
COc1ccc(OCc2ccc(/C=N\NC(=O)c3sccc3C)o2)cc1 | -9.5% | -10.0% | 19.2% | -2.5 | -5.7% | 39.8µM*
CC1(C)CC(=O)C2=C(C1)NC(Nc1nc3ccccc3o1)=NC2c1cccc(F)c1 (stereo not drawn) | . | . | . | . | -12.5% | .
COc1ccc(CC(=O)Nc2cc(NC(=O)Cc3ccc(OC)c(OC)c3)cc(C(=O)O)c2)cc1OC | -11.4% | 2.1% | 22.5% | -1.5 | 12.6% | .
CCOc1cccc2sc(N(CCCN(C)C)C(=O)c3ccc(S(=O)(=O)N(C)CC4CCCO4)cc3)nc12 (stereo not drawn) | -6.2% | -2.9% | 0.8% | -2.7 | -0.3% | -6.9%
